The results in this text go back to ChEMBL document CHEMBL1961873, “Compounds: GSK PKIS; Assays: Nanosyn kinase panel” (2012).

For assay [1], the target named is Rho-associated protein kinase 1 (Homo sapiens) (UniProt Q13464). Particulars: at 1 µM.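 Further: reported values are mean percent inhibition of ROCK1.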
Assay [2] has as its target Rho-associated protein kinase 2 (Homo sapiens) (UniProt O75116). Particulars: at 0.1 µM.
Assay [3] has the same target. Particulars: at 1 µM.
The target in assay [4] is Ribosomal protein S6 kinase alpha-1 (Homo sapiens) (UniProt Q15418). Conditions: at 0.1 µM.
For assay [5] the target is unchanged. Conditions: at 1 µM.
The target of assay [6] is Ribosomal protein S6 kinase alpha-3 (Homo sapiens) (UniProt P51812). Particulars: at 0.1 µM.
Ribosomal protein S6 kinase alpha-3 (Homo sapiens), sequence (P51812 whole entry): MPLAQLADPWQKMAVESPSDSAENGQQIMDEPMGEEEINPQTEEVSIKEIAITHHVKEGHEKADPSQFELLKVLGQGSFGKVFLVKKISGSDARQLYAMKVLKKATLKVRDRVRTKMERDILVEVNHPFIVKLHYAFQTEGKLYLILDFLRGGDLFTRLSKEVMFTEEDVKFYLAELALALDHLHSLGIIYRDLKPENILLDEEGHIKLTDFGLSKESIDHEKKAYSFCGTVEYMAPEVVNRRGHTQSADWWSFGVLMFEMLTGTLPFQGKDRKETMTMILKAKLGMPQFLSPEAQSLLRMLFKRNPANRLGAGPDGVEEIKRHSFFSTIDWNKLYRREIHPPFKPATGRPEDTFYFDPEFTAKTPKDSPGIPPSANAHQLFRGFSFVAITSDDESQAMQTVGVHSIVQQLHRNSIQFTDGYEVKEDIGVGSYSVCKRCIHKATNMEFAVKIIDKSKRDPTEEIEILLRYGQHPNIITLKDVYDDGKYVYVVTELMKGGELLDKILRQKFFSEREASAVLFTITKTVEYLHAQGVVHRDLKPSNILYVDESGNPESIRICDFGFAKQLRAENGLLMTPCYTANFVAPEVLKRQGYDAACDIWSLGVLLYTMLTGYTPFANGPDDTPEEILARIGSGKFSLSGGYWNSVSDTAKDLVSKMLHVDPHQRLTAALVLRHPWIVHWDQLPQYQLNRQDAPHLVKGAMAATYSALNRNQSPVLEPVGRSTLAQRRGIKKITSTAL
The target is the same in assay [7]. Conditions: at 1 µM.
For assay [8], the target named is Ribosomal protein S6 kinase alpha-2 (Homo sapiens) (UniProt Q15349). Particulars: at 0.1 µM.
Ribosomal protein S6 kinase alpha-2 (Homo sapiens), sequence (Q15349 whole entry): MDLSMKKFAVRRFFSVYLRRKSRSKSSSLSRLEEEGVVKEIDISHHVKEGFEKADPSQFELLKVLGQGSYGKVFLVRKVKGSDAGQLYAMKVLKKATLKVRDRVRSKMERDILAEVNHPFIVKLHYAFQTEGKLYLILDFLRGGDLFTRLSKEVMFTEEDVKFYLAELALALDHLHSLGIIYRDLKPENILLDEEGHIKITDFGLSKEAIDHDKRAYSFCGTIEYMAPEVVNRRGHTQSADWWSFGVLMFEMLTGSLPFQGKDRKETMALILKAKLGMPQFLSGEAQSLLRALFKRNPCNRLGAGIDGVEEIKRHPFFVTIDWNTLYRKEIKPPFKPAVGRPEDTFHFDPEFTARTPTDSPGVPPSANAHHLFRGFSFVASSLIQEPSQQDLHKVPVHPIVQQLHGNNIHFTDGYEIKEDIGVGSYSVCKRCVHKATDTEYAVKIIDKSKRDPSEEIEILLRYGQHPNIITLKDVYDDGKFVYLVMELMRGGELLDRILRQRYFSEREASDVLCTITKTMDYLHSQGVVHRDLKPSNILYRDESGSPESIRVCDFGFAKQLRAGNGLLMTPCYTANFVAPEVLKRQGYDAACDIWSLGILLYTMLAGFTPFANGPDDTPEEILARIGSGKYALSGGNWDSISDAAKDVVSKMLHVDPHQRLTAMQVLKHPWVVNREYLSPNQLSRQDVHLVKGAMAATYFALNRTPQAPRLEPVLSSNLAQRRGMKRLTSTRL
Assay [9] has the same target. Particulars: at 1 µM.
Assay [10] has as its target Ribosomal protein S6 kinase alpha-6 (Homo sapiens) (UniProt Q9UK32). Particulars: at 0.1 µM.
For assay [11] the target is unchanged. Particulars: at 1 µM.
The target in assay [12] is T1, Serine/threonine-protein kinase Sgk1 (Homo sapiens) (UniProt O00141).
T1 sequence (whole entry): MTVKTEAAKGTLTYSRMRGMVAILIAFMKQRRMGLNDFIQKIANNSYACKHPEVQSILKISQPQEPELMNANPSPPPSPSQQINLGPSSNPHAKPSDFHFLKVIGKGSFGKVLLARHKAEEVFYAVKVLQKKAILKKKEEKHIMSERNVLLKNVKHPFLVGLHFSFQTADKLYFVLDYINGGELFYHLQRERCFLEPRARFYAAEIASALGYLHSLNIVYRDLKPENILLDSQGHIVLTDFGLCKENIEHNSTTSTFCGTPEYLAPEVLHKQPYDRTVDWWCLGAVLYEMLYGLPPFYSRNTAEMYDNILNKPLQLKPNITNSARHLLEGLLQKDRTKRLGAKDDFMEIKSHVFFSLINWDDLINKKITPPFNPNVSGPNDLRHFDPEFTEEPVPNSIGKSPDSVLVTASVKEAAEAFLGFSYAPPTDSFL
Conditions: at 0.1 µM.

The target of assay [13] is T1, Serine/threonine-protein kinase Sgk1 (Homo sapiens). Conditions: at 1 µM.
Assay [14] addresses T2, Serine/threonine-protein kinase Sgk2 (Homo sapiens) (UniProt Q9HBY8).
T2 sequence (whole entry): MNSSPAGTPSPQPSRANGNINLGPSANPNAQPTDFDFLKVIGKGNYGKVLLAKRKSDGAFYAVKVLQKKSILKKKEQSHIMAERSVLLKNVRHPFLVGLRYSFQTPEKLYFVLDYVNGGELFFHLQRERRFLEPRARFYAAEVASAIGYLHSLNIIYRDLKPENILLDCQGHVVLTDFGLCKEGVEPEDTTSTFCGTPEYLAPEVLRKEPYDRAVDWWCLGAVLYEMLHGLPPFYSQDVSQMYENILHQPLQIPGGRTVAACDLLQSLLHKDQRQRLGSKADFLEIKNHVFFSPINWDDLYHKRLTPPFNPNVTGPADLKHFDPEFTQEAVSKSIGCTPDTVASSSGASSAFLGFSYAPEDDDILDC
Particulars: at 0.1 µM.

Assay [15] concerns the target T2, Serine/threonine-protein kinase Sgk2 (Homo sapiens). Particulars: at 1 µM.
Assay [16] addresses T3, Serine/threonine-protein kinase Sgk3 (Homo sapiens) (UniProt Q96BR1).
T3 sequence (whole entry): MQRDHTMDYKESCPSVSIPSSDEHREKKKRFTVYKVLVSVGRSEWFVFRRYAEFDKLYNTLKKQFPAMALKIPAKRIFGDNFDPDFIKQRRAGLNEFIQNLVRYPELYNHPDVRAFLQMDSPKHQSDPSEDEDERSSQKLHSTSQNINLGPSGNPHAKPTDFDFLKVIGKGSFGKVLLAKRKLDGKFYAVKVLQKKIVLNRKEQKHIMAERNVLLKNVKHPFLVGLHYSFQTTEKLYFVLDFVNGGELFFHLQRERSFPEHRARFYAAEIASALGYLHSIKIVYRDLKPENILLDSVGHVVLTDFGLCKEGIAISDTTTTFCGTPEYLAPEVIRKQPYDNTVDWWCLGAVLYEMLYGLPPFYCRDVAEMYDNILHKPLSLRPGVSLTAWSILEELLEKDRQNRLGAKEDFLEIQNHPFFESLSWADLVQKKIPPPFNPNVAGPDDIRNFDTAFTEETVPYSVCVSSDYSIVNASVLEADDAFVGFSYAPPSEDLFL
Particulars: at 0.1 µM.

Assay [17] has as its target T3, Serine/threonine-protein kinase Sgk3 (Homo sapiens). Particulars: at 1 µM.
For assay [18], the target named is 5'-AMP-activated protein kinase catalytic subunit alpha-1 (Homo sapiens) (UniProt Q13131). Particulars: at 0.1 µM.
5'-AMP-activated protein kinase catalytic subunit alpha-1 (Homo sapiens), sequence (Q13131 whole entry, looked up): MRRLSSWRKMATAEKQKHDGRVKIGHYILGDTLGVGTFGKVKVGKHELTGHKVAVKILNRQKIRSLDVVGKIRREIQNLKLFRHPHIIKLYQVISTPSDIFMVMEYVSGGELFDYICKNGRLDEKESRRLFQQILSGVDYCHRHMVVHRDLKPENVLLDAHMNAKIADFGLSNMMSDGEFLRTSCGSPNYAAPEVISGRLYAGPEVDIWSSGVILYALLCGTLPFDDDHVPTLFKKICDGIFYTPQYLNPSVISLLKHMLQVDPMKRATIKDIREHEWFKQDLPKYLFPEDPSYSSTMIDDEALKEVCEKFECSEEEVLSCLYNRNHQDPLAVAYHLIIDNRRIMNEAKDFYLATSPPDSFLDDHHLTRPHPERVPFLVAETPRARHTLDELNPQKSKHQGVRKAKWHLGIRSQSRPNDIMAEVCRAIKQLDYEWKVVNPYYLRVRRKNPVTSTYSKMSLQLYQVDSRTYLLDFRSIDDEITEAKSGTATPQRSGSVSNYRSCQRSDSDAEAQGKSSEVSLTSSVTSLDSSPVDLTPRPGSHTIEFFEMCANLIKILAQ
The target is the same in assay [19]. Conditions: at 1 µM.
For assay [20], the target named is 5'-AMP-activated protein kinase catalytic subunit alpha-2 (Homo sapiens) (UniProt P54646). Particulars: at 0.1 µM.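 Further: mean inhibition measured on the AMPK complex of alpha2, beta1 and gamma1 subunits.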
5'-AMP-activated protein kinase catalytic subunit alpha-2 (Homo sapiens), sequence (P54646 whole entry, looked up): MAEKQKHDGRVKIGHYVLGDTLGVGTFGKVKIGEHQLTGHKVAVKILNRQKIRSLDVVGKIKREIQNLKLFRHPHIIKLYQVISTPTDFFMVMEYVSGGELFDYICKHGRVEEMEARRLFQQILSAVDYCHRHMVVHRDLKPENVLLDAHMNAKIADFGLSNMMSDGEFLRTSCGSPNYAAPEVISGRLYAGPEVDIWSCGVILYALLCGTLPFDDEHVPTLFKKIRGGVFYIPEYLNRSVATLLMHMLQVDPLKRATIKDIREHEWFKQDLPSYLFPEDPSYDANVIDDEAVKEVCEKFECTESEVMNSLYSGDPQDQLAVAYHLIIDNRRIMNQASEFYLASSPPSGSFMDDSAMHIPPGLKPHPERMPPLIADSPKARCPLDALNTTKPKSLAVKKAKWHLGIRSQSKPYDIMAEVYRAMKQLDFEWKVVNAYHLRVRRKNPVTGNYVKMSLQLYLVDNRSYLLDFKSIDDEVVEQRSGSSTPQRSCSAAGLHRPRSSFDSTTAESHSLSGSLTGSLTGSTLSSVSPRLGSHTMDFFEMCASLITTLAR

Structures are written as SMILES.

By inhibition is commonly meant the change of the read-out against control, counted positive when it falls.

Rho-associated protein kinase 2 (Homo sapiens), sequence (O75116 whole entry, looked up): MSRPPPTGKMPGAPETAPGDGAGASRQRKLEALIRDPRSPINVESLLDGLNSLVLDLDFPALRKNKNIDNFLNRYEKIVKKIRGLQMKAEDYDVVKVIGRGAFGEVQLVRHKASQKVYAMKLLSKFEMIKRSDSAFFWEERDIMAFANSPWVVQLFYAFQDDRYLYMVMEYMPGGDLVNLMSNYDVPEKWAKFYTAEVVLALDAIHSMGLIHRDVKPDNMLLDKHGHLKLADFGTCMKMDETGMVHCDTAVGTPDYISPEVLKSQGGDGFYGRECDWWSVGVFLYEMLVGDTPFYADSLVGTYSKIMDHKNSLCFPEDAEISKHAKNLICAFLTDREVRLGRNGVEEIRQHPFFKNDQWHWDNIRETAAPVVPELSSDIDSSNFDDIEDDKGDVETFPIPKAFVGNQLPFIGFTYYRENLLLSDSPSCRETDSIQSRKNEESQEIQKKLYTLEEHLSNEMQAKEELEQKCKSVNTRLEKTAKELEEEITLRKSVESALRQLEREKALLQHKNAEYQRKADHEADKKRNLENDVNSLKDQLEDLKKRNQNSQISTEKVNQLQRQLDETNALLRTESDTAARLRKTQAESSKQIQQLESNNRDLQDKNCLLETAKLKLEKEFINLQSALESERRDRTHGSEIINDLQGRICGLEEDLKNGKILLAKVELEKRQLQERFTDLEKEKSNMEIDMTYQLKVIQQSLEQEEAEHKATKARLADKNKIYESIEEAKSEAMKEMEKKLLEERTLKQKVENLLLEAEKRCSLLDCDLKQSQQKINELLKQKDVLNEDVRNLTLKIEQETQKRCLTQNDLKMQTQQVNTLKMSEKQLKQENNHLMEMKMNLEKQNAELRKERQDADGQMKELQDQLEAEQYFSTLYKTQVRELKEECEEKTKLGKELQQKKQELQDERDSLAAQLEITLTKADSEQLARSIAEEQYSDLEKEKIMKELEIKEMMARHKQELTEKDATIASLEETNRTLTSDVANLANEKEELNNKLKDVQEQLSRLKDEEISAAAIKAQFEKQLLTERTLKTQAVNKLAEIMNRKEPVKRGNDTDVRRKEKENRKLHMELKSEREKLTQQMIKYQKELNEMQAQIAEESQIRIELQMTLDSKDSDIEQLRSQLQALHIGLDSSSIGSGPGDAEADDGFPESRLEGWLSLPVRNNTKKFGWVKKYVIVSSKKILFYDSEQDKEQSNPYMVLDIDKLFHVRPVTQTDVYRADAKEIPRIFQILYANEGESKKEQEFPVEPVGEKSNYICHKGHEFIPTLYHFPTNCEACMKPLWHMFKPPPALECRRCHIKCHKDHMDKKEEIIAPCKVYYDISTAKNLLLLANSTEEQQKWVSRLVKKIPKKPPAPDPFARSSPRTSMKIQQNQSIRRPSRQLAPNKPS
Ribosomal protein S6 kinase alpha-6 (Homo sapiens), sequence (Q9UK32 whole entry): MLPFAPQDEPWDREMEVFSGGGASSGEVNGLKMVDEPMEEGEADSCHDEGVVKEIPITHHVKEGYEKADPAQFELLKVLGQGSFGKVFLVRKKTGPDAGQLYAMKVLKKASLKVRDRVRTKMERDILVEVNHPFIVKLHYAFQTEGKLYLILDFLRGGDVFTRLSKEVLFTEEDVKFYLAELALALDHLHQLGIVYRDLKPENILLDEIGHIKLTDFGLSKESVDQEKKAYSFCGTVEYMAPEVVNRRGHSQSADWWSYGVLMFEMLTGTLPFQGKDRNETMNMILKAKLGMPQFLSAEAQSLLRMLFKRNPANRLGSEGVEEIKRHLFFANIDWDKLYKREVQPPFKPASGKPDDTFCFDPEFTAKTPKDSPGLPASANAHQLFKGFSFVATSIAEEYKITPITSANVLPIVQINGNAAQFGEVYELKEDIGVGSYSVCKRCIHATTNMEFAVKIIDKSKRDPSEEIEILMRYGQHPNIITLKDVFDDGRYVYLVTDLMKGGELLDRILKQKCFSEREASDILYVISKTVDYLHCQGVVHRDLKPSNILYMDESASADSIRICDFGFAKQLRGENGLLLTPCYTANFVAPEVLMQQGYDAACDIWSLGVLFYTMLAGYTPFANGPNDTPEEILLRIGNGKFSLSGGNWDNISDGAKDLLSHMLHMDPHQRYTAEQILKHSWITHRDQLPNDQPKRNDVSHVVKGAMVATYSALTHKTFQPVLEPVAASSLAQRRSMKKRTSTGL

As to `COc1ccc(COc2ccc(Cc3cnc(N)nc3N)cc2OC)cc1`, the inhibition in [1] was 2.94%; in assay [2], 1.54%; in assay [3], -1.22%; in [4] it was 1.36%; in [5] it was -1.81%; in assay [6], 0.78%. The inhibition was -0.8% in assay [7]; 0.01% in [8]; -1% in assay [9]; 0.69% in [10]; -0.61% in [11]; 5.08% in assay [12]. In addition, the inhibition in [13] is 1.31%; in [14], 4.24%; in assay [15], 3%; in [16], 2.57%; in assay [17] it was 1.28%; in [18] it was -0.17%. The inhibition in assay [19] was -0.28%; in [20] it was 2.65%.
As for `Fc1cccc(COc2ccc(Nc3ncnc4cc(-c5ccc[nH]5)sc34)cc2Cl)c1`, the inhibition is 1.71% in [1]; 1.64% in assay [2]; 2.17% in assay [3]; 2.06% in [4]; 0.75% in [5]; 2.4% in [6]. Also, the inhibition stood at 2.56% in assay [7]; 1.77% in assay [8]; 2.41% in assay [9]; 1.15% in assay [10]; 2.27% in assay [11]; 1.92% in assay [12]. For the same molecule, the inhibition in assay [13] was 3.96%; in assay [14], -0.18%; in assay [15] it was 5.58%; in [16], 0.1%; in [17] it was 4.46%; in [18] it was 1.8%. The inhibition stood at 0.98% in [19] and 3.81% in assay [20].
Regarding `Cn1cc(C=C2C(=O)Nc3cccnc32)c2ccccc21`, the inhibition in [1] came to 5.28%; in [2], 2.47%; in assay [3], 8.3%; in assay [4], 0.08%; in assay [5], 5.16%; in assay [8], 1.73%. In addition, the inhibition was 7.9% in assay [9]; 2.64% in assay [10]; 10.2% in assay [11]; 1.6% in assay [12]; 5.51% in assay [13]; -2.41% in [14]. Besides, the inhibition in [15] came to 1.75%; in assay [16], 1.35%; in assay [17], 0.63%; in assay [18] it was 5.84%; in assay [19], 14.8%; in assay [20], 4.46%.
Turning to `CCc1cccc(NC(=O)Nc2ccc(Oc3ccc4nc(NC(=O)OC)[nH]c4c3)cc2)c1`, the inhibition in assay [1] turned out to be 18.3%; in assay [2], 5.32%; in assay [3] it was 8.2%; in assay [4], 1.07%; in [5], 1.59%; in assay [6], 0.58%. The inhibition is 0.96% in assay [7]; 1.52% in [8]; 1.5% in assay [9]; -0.02% in [10]; 1.25% in [11]; 0.38% in assay [12]. Moreover, the inhibition is 1.59% in [13]; 3.74% in [14]; -0.81% in assay [15]; 5.12% in assay [16]; 3.61% in [17]; 1.46% in [18]. The values for the inhibition in assay [19] and in assay [20] were 0.41% and -5.13%, respectively.
Regarding `NS(=O)(=O)c1cccc(-c2ccc3c(NC(=O)C4CC4)n[nH]c3c2)c1`, the inhibition in assay [1] worked out at 1.53%; in [2] it was 0.53%; in assay [3] it was 2.48%; in assay [4], 0.46%; in [5], 3.07%; in assay [6], 0.8%. Moreover, the inhibition in assay [7] was 2.45%; in assay [8] it was -0.89%; in assay [9], 0.27%; in assay [10] it was -0.55%; in [11], 0.54%; in [12], 1.71%. Also, the inhibition in assay [13] is 2.69%; in assay [14], 3.21%; in assay [15], -4.4%; in [16], 0.09%; in [17], 0.67%; in assay [18], -0.48%. Also, the inhibition stood at 0.34% in assay [19] and 3.53% in assay [20].
As for `COc1cc2ncn(-c3cc(O[C@@H](C)c4ccccc4Cl)c(C(N)=O)s3)c2cc1OC`, the inhibition in [1] turned out to be 3.27%; in assay [2], 3.27%; in assay [3], 5.4%; in assay [4], 1.94%; in [5], 4.51%; in assay [6], 1.79%. Moreover, the inhibition worked out at 5.13% in [7]; 3.03% in [8]; 6.66% in assay [9]; 1.81% in assay [10]; 6.8% in [11]; 3.98% in assay [12]. In addition, the inhibition is 4.72% in assay [13]; 4.32% in [14]; 3.95% in [15]; 4.22% in [16]; 7.31% in assay [17]; 3.57% in assay [18]. Also, the inhibition was 10.6% in assay [19] and 1.04% in assay [20].
For `COc1cc2ncn(-c3cc(OCc4ccccc4C(F)(F)F)c(C(N)=O)s3)c2cc1OC`, the inhibition in assay [1] was 4.31%; in assay [2], 3.56%; in assay [3] it was 8.03%; in assay [4] it was 0.65%; in assay [5], 9.54%; in assay [6] it was -0.02%. The inhibition is 11.1% in [7]; 2.5% in assay [8]; 8.42% in assay [9]; 3.37% in assay [10]; 23.6% in assay [11]; 3.02% in [12]. The inhibition in assay [13] came to 1.49%; in assay [14] it was 6.11%; in assay [15], 0.81%; in assay [16], 3.87%; in [17] it was 1.64%; in [18], 5.52%. Also, the inhibition stood at 19.1% in assay [19] and 2.61% in assay [20].
